Measurements from PubChem BioAssay AID1851 (National Center for Advancing Translational Sciences (NCATS), 2009).
“And” between values parts separate entries of the source, which are not always exact repeats. Identical values can stand only once. Out of some 16,000 compounds screened, about 4,000 (25%) were called active. Not shown: some 26% with an inconclusive outcome. The call rests on the fitted dose curve; in most records, active means well fitted curve in the direction sought with a large enough effect; inconclusive means small, poorly fitted or top-dose-only effect, or effect the other way; inactive means no such curve, though single readings can be large or run the other way. These entries were drawn from the full list. A structure can be active in one record and inactive in another. Square brackets hold non-standard residues; d marks the D form. Peptide text beside a SMILES is read from it.

Each molecule was assayed against Cytochrome P450 2C9 (Homo sapiens) (UniProt P11712) (assay: Cytochrome panel assay with activity outcomes). Conditions: recombinant CYP, pro-luciferin dealkylation, luminescence, p450-cyp2c9; series mostly up to 57.1 µM; activity, negative = inhibition: at the top concentration.
Sequence of Cytochrome P450 2C9 (Homo sapiens) (P11712 whole entry, looked up): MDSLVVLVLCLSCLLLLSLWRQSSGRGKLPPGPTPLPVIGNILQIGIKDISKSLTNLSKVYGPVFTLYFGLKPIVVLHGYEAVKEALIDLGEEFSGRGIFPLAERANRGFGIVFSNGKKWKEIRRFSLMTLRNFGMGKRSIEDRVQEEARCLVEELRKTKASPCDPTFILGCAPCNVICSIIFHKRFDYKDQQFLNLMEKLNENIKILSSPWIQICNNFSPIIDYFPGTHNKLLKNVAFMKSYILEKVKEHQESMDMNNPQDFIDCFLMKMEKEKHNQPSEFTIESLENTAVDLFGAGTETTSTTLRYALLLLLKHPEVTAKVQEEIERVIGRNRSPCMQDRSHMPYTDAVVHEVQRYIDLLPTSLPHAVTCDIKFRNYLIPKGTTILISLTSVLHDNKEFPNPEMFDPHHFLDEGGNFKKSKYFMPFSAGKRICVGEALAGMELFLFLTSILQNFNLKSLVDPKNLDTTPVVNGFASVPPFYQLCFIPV
On the % scale 0 is the no-effect control and ±100 the full control effect.

activity, negative = inhibition, inactive:
CC(=O)NCCNc1ncnc2ccc(-c3ccc(C(=O)N(C)C)cc3)cc12 3.47% [at 2.29 µM]
NCC(=O)N[C@H](CO)C(=O)O (H-Gly-[dS]-OH) 12.1% [at 11.4 µM]
c1ccc2nc(C3=NCCN3)cnc2c1 16.2%
NCCS(=O)O 8.02%
NC[C@H](O)C1CCCCCCC1 0.201%
CC(=O)OC[C@H]1O[C@@H](O/N=C(\C)CCN2CCc3nc(-c4ccccc4)c(-c4ccccc4)cc3C2)[C@H](OC(C)=O)[C@@H](OC(C)=O)[C@H]1OC(C)=O 4.27% [at 11.4 µM]
CC12CC[C@@H]3c4ccc(OP(=O)(O)O)cc4CCC3C1CCC2=O (stereo not given in full) 15.4% [at 11.4 µM]
O=c1c(-c2ccc(F)cc2)nc2cnc(N3CCNCC3)nc2n1-c1ccccc1 -29.9%
COc1ccc(-n2c(=O)c(-c3cccs3)nc3cnc(Nc4cccc(OC)c4)nc32)cc1 5.73%
COc1ccc(C(=O)N2CCC[C@@]3(CCN(C(=O)NC(C)C)C3)C2)cc1 -2.78%
COc1ccccc1CN1CCCC2(CCN(C(=O)c3ccco3)CC2)C1 0.5%
COc1cc(OC)c(C2C(C(=O)O)c3ccccc3C(=O)N2C)cc1OC (stereo not given) -22.7%
Cc1ccc(S(=O)(=O)N2CCN(C(=O)CN3CCN(C)CC3)C2)cc1 -13.7%
Cc1cc2nc([C@H](C)C(=O)c3ccc(Cl)cc3)c(=O)[nH]c2cc1C -26.4% [at 11.4 µM]
CCSc1nnc(NC(=O)Cc2ccccc2OC)s1 -20.3%
O=C(c1ccco1)N1CCC2(CCN(Cc3nccs3)CC2)CC1 3.85%
O=C(OCC1CC(c2ccccc2)=NO1)c1ccc(Cl)cc1 (stereo not given) -26.7%
CCN1C(=O)[C@H]2[C@H]3[C@H](O)[C@H](O)C/C(=N/OCC(C)C)[C@@H]3CC[C@@H]2C1=O 28.3% [at 11.4 µM]
Clc1ccc2c(NC3CCC(N4CCCCC4)CC3)ccnc2c1 (stereo not given) 10.6% [at 11.4 µM]
c1ccc(CNc2nc(-c3ccc4c(c3)OCO4)nc3ccccc23)cc1 -26.1% [at 2.29 µM]
C/C(CCN1CCCCc2nc(C)c(C)cc21)=N\O[C@@H](C)CN1CCCCc2nc(C)c(C)cc21 7.62% [at 11.4 µM]
CC(=O)[C@H](C(=N)C#N)C(=O)Nc1ccccc1 10.8% [at 11.4 µM]
CN(C)C(=O)c1ccc(-c2cncnc2N2CCNCC2)cc1 7.11% [at 2.29 µM]
O=C(O)CCNc1ccccc1C(=O)O 14.2% [at 11.4 µM]
Cc1cc(C)n(-c2ccc(F)cc2)c(=O)c1C(=O)O -2.88%
C#CCCCO/N=C1/C[C@@H](O)[C@@H](O)[C@@H]2[C@@H]3C(=O)N(CCC(=O)OCC)C(=O)[C@H]3CC[C@H]12 12.8% [at 11.4 µM]
O=C1N/C(=C\c2ccc(N3CCOCC3)c(F)c2)C(=O)N1Cc1ccccc1 -22.3%
O=C(O)C[C@H](Cc1ccc2c(c1)OCO2)C(=O)O -23.6% [at 11.4 µM]
O=C(O)/C(Cc1ccc([N+](=O)[O-])cc1)=N/O -14.2% [at 11.4 µM]
COc1ccccc1CNc1ncncc1-c1ccccc1C 11.7% [at 2.29 µM]
CN(C)CCNS(=O)(=O)N(C)C 11.3% [at 11.4 µM]
O=c1c(-c2ccc(F)cc2)nc2cnc(Nc3ccccc3)nc2n1Cc1cccs1 -6.62%
CCc1ccc(OCC(=O)OC2CCS(=O)(=O)C2)cc1 (stereo not given) 1.1%
CCC(=O)[C@@]1(C)[C@H](C)C[C@@H]2[C@@H]3CCC4=CC(=O)C=C[C@@]4(C)[C@H]3[C@H](O)C[C@]21C -3.76% [at 25.6 µM]
Nc1nccc(Nc2ccc(S(N)(=O)=O)cc2)n1 -3.1% [at 11.4 µM]
CC[N+](CC)(CC)CCOc1ccc(/C=C\c2ccccc2)cc1 15.3%
O=C(NCCN1CCOCC1)c1csc2c1CCCCC2 24.6%
CN1CCCC1CCNC1C2CC3CC(C2)CC1C3 (stereo not given) 29.2%
CN1CCN(c2ncc3nc(-c4ccccc4)c(=O)n(Cc4ccc(F)cc4)c3n2)CC1 -26.1%

AC50, active:
N#Cc1c(SCC(N)=O)nsc1SCc1ccccc1Cl 11.2 µM
N#CCCn1c(=O)c(CCc2ccccc2)nc2cnc(OCc3ccccc3)nc21 15.8 µM
O=c1c2c(-c3ccc(Cl)cc3)csc2nc2n1CCC2 14.1 µM
CCOC(=O)Cc1csc(NC(=O)c2sc3nc4ccc(CC)cc4cc3c2N)n1 0.447 µM
CCCCCSc1nncc(=O)[nH]1 4.47 µM
CCOc1cc(/C=C2\C(=O)N(Cc3ccc(C)cc3)C(C)=C2C(=O)OC)ccc1O 1.41 µM
CC1=CC(=C2C(=O)c3ccccc3C2=O)C=C(C)O1 2.51 µM
CN(C)c1ncc2nc(-c3ccccc3)c(=O)n(CCc3ccccc3)c2n1 0.631 µM
c1csc(CNc2ncncc2-c2ccc3c(c2)OCO3)c1 0.316 µM
O=C(c1cccc(F)c1)N1CCC2(CCCN(Cc3ccncc3)C2)CC1 0.631 µM
Cc1c(-c2ccc(F)cc2)nc(N)c(C#N)c1-c1cccs1 1.58 µM
Cc1ccc2nc(-c3ccccc3)cc(C(=O)NCCCn3ccnc3)c2c1 0.1 µM
CCSc1nnc(NC(=O)C(C(F)(F)F)C(F)(F)F)s1 7.94 µM
Cc1cc(O)c(/C=N/Nc2cccc(Cl)c2)c(=O)o1 3.16 µM
COc1cccc(NC(=S)N(CCc2nc3cc(C)c(C)cc3[nH]2)Cc2cccnc2)c1 5.01 µM
Cc1ccc(CSc2nnc(-c3ccncc3)n2CC2CCCO2)cc1 (stereo not given) 15.8 µM
COc1cccc(NS(=O)(=O)c2ccc3[nH]cc(C(=O)NCCN4CCOCC4)c(=O)c3c2)c1 7.94 µM
CCCCC#Cc1nc(NC)c2ncn([C@@H]3O[C@@H](CO)[C@H](O)[C@H]3O)c2n1 0.631 µM
c1ccc2cc(Sc3ncnc4c3oc3ccccc34)ccc2c1 10 µM

AC50, inactive:
COC(=O)c1ccc(C2C(Oc3ccccc3)C(=O)N2CCc2ccc(OC)c(OC)c2)cc1 (stereo not given)

AC50, inactive and 12.6 µM (active):
NCCCCNCCCN
